MITF inh = blocks human microphthalmia-associated transcription factor; O75030; AlphaScreen MITF homodimerization, bead proximity signal; inhibition, % at 2.6 µM; 650,000 compounds, 0.91% hits; AID 1259374; in the data active = inhibition above about 50%
Target sequence (O75030 whole entry, looked up): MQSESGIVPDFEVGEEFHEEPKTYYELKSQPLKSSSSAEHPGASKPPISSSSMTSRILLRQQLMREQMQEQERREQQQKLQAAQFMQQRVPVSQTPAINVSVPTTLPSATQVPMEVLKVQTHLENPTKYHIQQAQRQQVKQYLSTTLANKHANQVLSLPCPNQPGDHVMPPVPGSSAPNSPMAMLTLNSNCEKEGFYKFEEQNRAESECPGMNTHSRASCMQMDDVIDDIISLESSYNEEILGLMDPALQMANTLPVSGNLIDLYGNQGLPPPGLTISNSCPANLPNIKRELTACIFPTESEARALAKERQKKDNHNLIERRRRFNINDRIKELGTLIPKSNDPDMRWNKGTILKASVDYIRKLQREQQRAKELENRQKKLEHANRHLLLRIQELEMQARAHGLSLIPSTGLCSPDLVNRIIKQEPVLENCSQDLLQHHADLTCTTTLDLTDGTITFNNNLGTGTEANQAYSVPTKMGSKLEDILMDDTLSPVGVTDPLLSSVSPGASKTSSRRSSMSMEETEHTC
FBW7 act = activators of human E3 ligase FBW7; Q969H0; AlphaScreen FBW7–phospho-cyclin E peptide binding, activator screen; normalized activity (activation), % at 26.1 µM; 650,000 compounds, 0.13% hits; AID 1259310; in the data active = normalized activity above about 1.9%;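 note: purified mutant Fbw7 with reduced substrate affinity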
TEAD-YAP block = TEAD-YAP interaction inhibition | HEK-TIYL cells, TEAD-Gal4/YAP UAS-luciferase luminescence | inhibition, % at 9.12 µM | 640,000 compounds, 1.4% hits; in the data active = inhibition above about 32%
GPR151 activ = activators of human GPR151; PathHunter beta-arrestin GPR151 cells, luminescence; activation, % at 11.2 µM; 650,000 compounds, 1% hits; in the data active = activation above about 4.9%
MITF confirm = confirmation of human MITF inhibitors | shares compounds with MITF inh | AlphaScreen MITF homodimerization, biotin/His-MITF beads | inhibition, % at 2.6 µM | 4,700 compounds, 16% hits | AID 1259372;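 active = inhibition above a cutoff derived from the DMSO control wells, cut at about 28% in these data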;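 note: inhibitors lower the bead chemiluminescence by keeping MITF from dimerizing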
AS interf DR = AlphaScreen optical interference, dose response counter-screen; AID 1259373; AlphaScreen optical interference counterscreen, cell-free; IC50, µM; 480 compounds, 6% hits; shares compounds with MITF inh; call rule not given here
AS interf ctr = optically interferes with AlphaScreen signal; LysRS AlphaScreen counterscreen, signal interference, triplicate; shares compounds with MITF inh; AID 1259376; inhibition, % at 2.6 µM; 4,700 compounds, 7.6% hits;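 active = inhibition above a cutoff derived from the DMSO control wells, cut at about 30% in these data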
Each line names hits and unclear results; the compound was inactive in the other large screens (follow-up assays come after a bar, where shown); ! = not active in a repeat. The list is not random: actives were taken first. Their share in the collection is about 3.5%.

COc1cc(C2C(C(=O)OCCOc3ccccc3)=C(C)NC3=C2C(=O)CC(C)(C)C3)ccc1O (configuration not stated)	none
CNS(=O)(=O)c1ccc(Br)c(C(=O)O)c1	none
C=CCc1ccccc1OCCOCCN1CCN(C)CC1	MITF inh 60 | MITF confirm inactive | AS interf ctr inactive
CC(C)(C)n1nnnc1C(c1ccc2ncccc2c1)N1CCOCC1 (configuration not stated)	MITF inh 53.7 | MITF confirm inactive | AS interf ctr inactive
CCOc1ccc2c(-c3cc4ccccc4oc3=O)cc(=O)oc2c1	none
CCn1c2ccccc2n2cc(-c3ccc([N+](=O)[O-])cc3)nc12	none
Cc1nnsc1C(=O)N1CCn2c(CO)nnc2C1	none
COc1oc(-c2ccc(F)cc2)nc1C(F)(F)F	MITF inh 54 | MITF confirm inactive | AS interf ctr inactive
CCOc1ccc(N2CCN(CC(=O)Nc3ccc(SC)cc3)C2=O)cc1	MITF inh 61 | MITF confirm inactive | AS interf ctr inactive
CCOc1ccc2c(c1)C(C)=CC(C)(C)N2C(=O)CCl	none
Cc1ccc(N2CC(NC(=O)c3ccccc3C(F)(F)F)CC2=O)cc1C (configuration not stated)	none
COc1cc(OC)c(OC)cc1CN1CCN(CC2CC3C=CC2C3)CC1 (configuration not stated)	MITF inh 57 | MITF confirm inactive | AS interf ctr inactive
CCOC(=O)c1sc(NC(=O)c2c(-c3ccccc3Cl)noc2C)nc1C	none
Fc1ccc(CN2CCN(C3CCCCC3)CC2)cc1	none
COc1cc(/C=N\NC(=O)CN2CCN(C)CC2)cc(OC)c1	MITF inh 56 | MITF confirm inactive | AS interf ctr inactive
CC(C)CC(=O)N1CCN(C2CCC(C)CC2)CC1 (configuration not stated)	MITF inh 59 | MITF confirm inactive | AS interf ctr inactive
Cc1c(CN2CCN(C3CCN(C(C)C)CC3)C(CCO)C2)cnn1C (configuration not stated)	MITF inh 83.9 | MITF confirm inactive | AS interf ctr inactive
O=C1N=c2ccc([N+](=O)[O-])cc2=C1c1sc(NS(=O)(=O)c2ccccc2)nc1O	MITF inh 64! | MITF confirm inactive | AS interf ctr inactive
COc1cc(C=C2C(=O)NC(=O)NC2=O)ccc1OCC(=O)Nc1cccc([N+](=O)[O-])c1	none
CCCS(=O)(=O)N1CCN(Cc2ccncc2)CC1	MITF inh 62 | MITF confirm inactive | AS interf ctr inactive
O=[N+]([O-])c1cccc(CN2CCN(S(=O)(=O)c3ccc(Cl)cc3)CC2)c1	MITF inh 64 | MITF confirm inactive | AS interf ctr inactive
Clc1ccc(OCCN2CCNCC2)c(Br)c1	MITF inh 65 | MITF confirm inactive | AS interf ctr inactive
CC(=O)N(C)c1ccc(OCC(O)CN2CCN(Cc3ccccc3)CC2)cc1 (configuration not stated)	MITF inh 82 | MITF confirm inactive | AS interf ctr inactive
COc1cc(CN2CCSCC2)ccc1OCc1ccccc1	MITF inh 53 | MITF confirm inactive | AS interf ctr inactive
CCOc1ccccc1OCCN1CCN(Cc2ccccc2)CC1	MITF inh 64 | MITF confirm inactive | AS interf ctr inactive
Cc1cc(C(=O)NCc2nnc3n2CCN(Cc2ccc4ccccc4c2)CC3)c(C)o1	none
COC(=O)C1=CN(c2ccc(C)c(Cl)c2)C=C(C(=O)OC)C1c1cccs1	MITF inh 56.7 | MITF confirm inactive | AS interf ctr inactive
O=C(CNCc1ccc(Cl)cc1)Nc1ccccc1N1CCOCC1	MITF inh 61 | MITF confirm inactive | AS interf ctr inactive
CCOC(=O)c1c(-c2ccc(-c3ccccc3)cc2)csc1NC(=O)c1ccccc1C(=O)O	none
CN(C)C(=O)N1CCN(S(=O)(=O)c2cccc([N+](=O)[O-])c2)CC1	MITF inh 77 | MITF confirm 30 | AS interf DR inactive | AS interf ctr inactive
O=[N+]([O-])c1ccccc1S(=O)(=O)N1CCN(Cc2cccnc2)CC1	MITF inh 74 | MITF confirm inactive | AS interf ctr inactive
CC(C)(C)C(=O)/C=C(/NCc1ccccc1)C(=O)NCc1ccccc1	none
CC(=O)N1CCN(Cc2cccc(Cl)c2Cl)CC1	none
CN1CCC(N(C)Cc2ccc(Cl)cc2)CC1	MITF inh 53 | MITF confirm inactive | AS interf ctr inactive
CC(C)NC(=O)C(=O)N/N=C/c1ccc(OCc2ccccc2Cl)cc1	MITF inh 55 | MITF confirm inactive | AS interf ctr inactive
CSc1ccc(CN2CCN(C3CCCC3)CC2)cc1	MITF inh 54 | MITF confirm inactive | AS interf ctr inactive
O=[N+]([O-])c1ccccc1S(=O)(=O)N1CCN(C2CCN(Cc3ccccc3)CC2)CC1	MITF inh 74 | MITF confirm inactive | AS interf ctr inactive
COc1ccc(CNC(=O)c2cc(-c3cn[nH]c3)ccc2NC(=O)C2COc3ccc(OC)cc3C2)cc1 (configuration not stated)	none
COc1cc2c(cc1OC)CN(C)CCc1cc3c(cc1C(=O)C2)OCO3	none
COc1cc(C(=O)Nc2ccc(S(=O)(=O)N3CCOCC3)cc2)cc(OC)c1OC	none
NC(=O)n1c(CCC(=O)O)nc2sc3c(c2c1=O)CCC3	MITF inh 78 | MITF confirm 73 | AS interf DR inactive | AS interf ctr inactive
COc1ccc(C)cc1NC(=O)CNCC1CCCO1 (configuration not stated)	MITF inh 53 | MITF confirm inactive | AS interf ctr inactive
Cc1cc2c(c(=O)[nH]1)C(=O)O/C2=C\c1ccc(C)o1	MITF inh 55 | MITF confirm 70 | AS interf DR inactive | AS interf ctr inactive
Cc1ccc(-c2nc(CSCC(=O)N3CCN(C(=O)c4ccco4)CC3)c(C)o2)cc1	none
CC1CCCC(N2CCN(C(=O)c3cccc(Cl)c3)CC2)C1 (configuration not stated)	MITF inh 50.9 | MITF confirm inactive | AS interf ctr inactive
c1ccc(COc2ccccc2OCCCCNCCN2CCOCC2)cc1	none
CCc1ccc(CN2CCN(S(=O)(=O)c3ccccc3)CC2)cc1	MITF inh 55 | MITF confirm inactive | AS interf ctr inactive
COc1ccc(-c2cc(C(F)(F)F)n3nc(C(=O)Nc4cccc(C)c4Cl)c(Cl)c3n2)cc1OC	none
CCOC(=O)c1c(NC(=O)C(F)(F)F)sc(C(=O)Nc2ccccc2)c1C	MITF inh 55 | MITF confirm inactive | AS interf ctr inactive
CC(=O)c1ccc(-c2nc(-c3cccc(NS(C)(=O)=O)c3)cnc2N)cc1	none
O=C(CN1CCCCCC1)Nc1ccc(N2CCCC2)cc1	MITF inh 53 | MITF confirm inactive | AS interf ctr inactive
CCc1ccc(OCCOCC(O)CN2CCC(C)CC2)cc1 (configuration not stated)	none

Screening results as filed in PubChem BioAssay.
